# In PubChem BioAssay (NCI):
# The panel holds about 83,000 compounds, 20% with a hit somewhere; the sample as a whole holds those more often.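 How to read the values: 0–100, growth inhibition (40 = 60% inhibited); 0, no net growth; -100 to 0, cell death (-40 = 40% of starting cells died; -100 = all dead).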 Values without a mark were called inactive. The source made the active and inactive calls. The calls were made as follows: active = growth percent below 10; inactive = the rest.
# What was measured:
# Test in all cases: NCI-60 one-dose screen, 48 h (100 = growth as untreated, 0 = no growth, -100 = all killed)
# Settings in all cases: 10 µM
# T-47D breast = tested on: T-47D breast
# BT-549 breast = tested on: BT-549 breast
# MDA-MB-435 melanoma = tested on: MDA-MB-435 melanoma
# SW-620 colon = tested on: SW-620 colon
# MCF7 breast = tested on: MCF7 breast
# HCT-116 colon = tested on: HCT-116 colon
# HCC-2998 colon = tested on: HCC-2998 colon
# KM12 colon = tested on: KM12 colon
SMILES,growth (T-47D breast),growth (BT-549 breast),growth (MDA-MB-435 melanoma),growth (SW-620 colon),growth (MCF7 breast),growth (HCT-116 colon),growth (HCC-2998 colon),growth (KM12 colon)
COc1cc2c3c(n(C4CCN(C)CC4)c(=O)c2cc1OC)-c1cc2c(cc1C3=O)OCO2,31%,59.7%,84.5%,56.2%,24.8%,40.8%,66.3%,75.9%
Cn1cnc([N+](=O)[O-])c1/C=C1\Oc2ccc(Br)cc2C1=O,98.1%,95.8%,78%,82.6%,47.9%,56.9%,101%,93.9%
O=C(Nc1ccc(OCc2nnc(-c3ccc(Cl)cc3)o2)c(F)c1)Nc1ccc(Cl)c(C(F)(F)F)c1,4.57% (active),-13.9% (active),8.01% (active),15.7%,3.17% (active),2.12% (active),9.15% (active),3.14% (active)
NC(=O)c1cccc(-n2ccc3cc(NC(=O)Nc4ccc(Cl)c(C(F)(F)F)c4)ccc32)n1,68.5%,69.8%,74.9%,111%,43.8%,67%,96.3%,64.4%
COc1cc(-c2nn(-c3cccc(NC(=O)NCCNS(=O)(=O)c4ccc(Cl)cc4)c3)cc2-c2ccncc2)ccc1Cl,23.8%,-11.6% (active),2.25% (active),18.9%,4.85% (active),0.871% (active),-9.49% (active),7.63% (active)
CCn1c(SC/C(=N/O)c2ccccc2)nnc1-c1ccccc1,120%,115%,105%,98.7%,112%,101%,96.6%,110%
N#Cc1c(-c2ccc(Cl)cc2)cc(-c2cc(O)ccc2O)nc1N,8.26% (active),22.6%,6.77% (active),8.32% (active),4.41% (active),19.8%,52.7%,27.2%
Cc1nn(-c2ccc(-c3ccc(OC(F)(F)F)cc3)cc2)c2nc(Cc3ccccc3)nc(N)c12,49%,99.4%,83.5%,54.4%,73.8%,36.3%,77.2%,79.6%
COc1cc(-c2nn(-c3cccc(NC(=O)CN4CCOCC4)c3)cc2-c2cccnc2)ccc1Cl,72.2%,62.2%,6.77% (active),62.2%,62.4%,82.7%,112%,71.9%
CN1CCN(CCCn2c(=O)c3sc4ncccc4c3n3nnc(-c4ccccc4)c23)CC1,-75.4% (active),50.1%,-75.8% (active),-65.5% (active),5.32% (active),-59.2% (active),-5.79% (active),16.4%
CC[C@H]1OC(=O)[C@H](C)[C@@H](O[C@H]2C[C@@](C)(OC)[C@@H](O)[C@H](C)O2)[C@H](C)[C@@H](O[C@@H]2O[C@H](C)C[C@H](N(C)C)[C@H]2O)[C@](C)(OC)C/C(C)=C2/O[C@@]1(C)C=C2C,41.8%,78.7%,-83.4% (active),-100% (active),-8.4% (active),4.59% (active),-85.8% (active),18.2%
CN(C)CCOc1cccc(-c2nc3sccn3c2-c2ccnc(S(C)(=O)=O)n2)c1,74.7%,104%,96.8%,91.7%,88.3%,92.6%,106%,102%
C=CCN(CC=C)C(=O)[C@H](CC)[C@@H]1CC[C@@H](C)[C@@H]([C@H](C)[C@@H](O)[C@@H](C)C(=O)[C@H](CC)C2O[C@]3(C=C[C@@H](O)[C@]4(CC[C@@](C)([C@H]5CC[C@](O)(CC)[C@H](C)O5)O4)O3)[C@H](C)C[C@@H]2C)O1 (stereo partly drawn),9.12% (active),27.3%,6% (active),12.3%,1.92% (active),9.64% (active),12.6%,27.5%
COc1cc(/C=C/c2cc(/C=C/c3ccc(O)c(OC)c3)[nH]c(=O)n2)ccc1O,59.1%,55%,56.9%,43.6%,52.1%,34.7%,71%,29.3%
CCN1C(=O)CC(SC2CC(=O)N(CC)C2=O)C1=O (stereo not drawn),102%,101%,104%,108%,103%,104%,97.6%,104%
O=C(CSc1nnc(-c2ccc(Cl)cc2)o1)Nc1ccc(C(=O)/C=C/c2ccc(Cl)cc2)cc1,98.6%,133%,98.1%,101%,78%,103%,93.1%,97.8%

SMILES,growth (T-47D breast),growth (BT-549 breast),growth (MDA-MB-435 melanoma),growth (SW-620 colon),growth (MCF7 breast),growth (HCT-116 colon),growth (HCC-2998 colon),growth (KM12 colon)
COc1ccc(C(=O)N/N=C/c2cc(C(F)(F)F)ccc2Cl)cc1,90%,96.1%,91.1%,98.8%,60.3%,93.2%,95.7%,101%
Cc1cc(CSc2ccccc2C(=O)N2CC=C(c3ccccc3)CC2)on1,75.5%,101%,98%,97.6%,94.9%,93.1%,93.3%,97.2%
COc1cc(/C=C/c2cc(/C=C/c3ccc(O)c(OC)c3)n(C(=O)Nc3ccccc3Cl)n2)ccc1O,4.55% (active),-26.4% (active),4.08% (active),6.99% (active),4.41% (active),1.16% (active),2.83% (active),0.0939% (active)
COc1ccc(/C=C2\CCCC3C2=Nc2ccccc2NC3c2ccc(OC)cc2)cc1 (stereo not drawn),101%,79.6%,13.8%,72.2%,56.1%,38.1%,104%,27.5%
O=C1CSC(=S)N1/N=C/c1ccc(Cl)s1,102%,102%,106%,108%,101%,107%,99.8%,97.5%
Nc1nc(N)c(N)c(Nc2ccc(CCO)cc2)n1,102%,99.9%,104%,94%,105%,104%,106%,101%
COc1ccc2c(c1)C(=O)/C(=C/c1ncc([N+](=O)[O-])n1C)O2,92%,-18.7% (active),-63.2% (active),-41% (active),5.2% (active),-10.7% (active),-64.1% (active),-36.3% (active)
COc1ccc(-c2nn(-c3cccc(Cl)c3)cc2-c2cc(-c3ccccc3)[nH]c(=O)c2C#N)cc1,27.6%,3.07% (active),81.5%,67.7%,52.9%,15.6%,49.9%,69.8%
CCC1NC(=O)c2cc(S(N)(=O)=O)c(Cl)cc2N1 (stereo not drawn),104%,114%,101%,108%,106%,115%,105%,113%
CCC(CC)n1c(C)cc(=O)n1C(CC)CC,105%,122%,102%,105%,105%,105%,105%,115%
COc1ccc(-c2nn(-c3cccc(Cl)c3)cc2-c2cc(-c3ccccc3)nc(N)n2)cc1,46.5%,73%,57%,45.3%,12.9%,5.52% (active),21.9%,31.8%
Cc1c(Cl)cccc1NC(=O)CN1CCOCC1,96.1%,97.4%,98.7%,94.5%,98.1%,97%,103%,97.3%
Cc1ccc(-c2c3c(N)nc(-c4cccnc4)nc3nc3c2c(C)nn3-c2ccccc2)cc1,81.8%,100%,82.7%,102%,87.7%,81.1%,103%,97.1%
Fc1ccc2[nH]cc(-c3nc(-c4ccsc4)cs3)c2c1,57%,96.9%,105%,94.8%,65.9%,91.5%,105%,101%
C=C(C)[C@@H]1CC[C@]2(COCCC#N)CC[C@]3(C)[C@H](CC[C@@H]4[C@@]5(C)Cc6c([nH]c7ccccc67)C(C)(C)[C@@H]5CC[C@]43C)[C@@H]12,81.8%,95.3%,95.8%,92.6%,81.1%,82%,104%,95.8%
